The values below come from PubChem BioAssay (NCATS).

Records with an inconclusive call do not appear. Where a call stands in place of a potency, no number is given. Active and inactive are the calls of the source. The call rests on the fitted dose curve; in most records, active means well fitted inhibition curve with a large enough effect; inconclusive means small, poorly fitted or top-dose-only effect; inactive means no such curve, though single readings can be large or run the other way.
Potency means the concentration at half of the fitted maximal effect.

This assay is described as follows: P-glycoprotein substrates identified in KB-3-1 adenocarcinoma cell line, qHTS therapeutic library screen (AID 1346986). Further: nearly all actives have a fitted effect of over 60% in size.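 Further: potency is for cytotoxicity meaning loss of cell viability.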 The settings on record: KB-3-1 parental cells viability, CellTiter-Glo, 72 h; series mostly up to 44.5 µM. Here is the method: The ATP-binding cassette transporters P-glycoprotein (P-gp) is known to limit brain penetration of many chemotherapy drugs. […] We used the CellTiter-Glo viability assay to test library compounds against the parental KB-3-1 human cervical adenocarcinoma cell line and the colchicine-selected sub-line KB-8-5-11 that over-expresses P-gp. KB-8-5-11 cells were also tested in the presence of a P-gp inhibitor (tariquidar) to assess reversability of transporter-mediated resistance. Of the tested compounds, a total of 90 P-gp substrates were identified including 55 newly identified P-gp substrates. Substrates were confirmed using an orthogonal killing assay against HEK-293 cells transfected with P-gp. As exemplars, we confirmed that AT7159 (cyclin-dependent kinase inhibitor); AT9283, (Janus kinase 2/3 inhibitor); ispinesib (kinesin spindle protein inhibitor); gedatolisib (PKI-587, phosphoinositide 3-kinase/mammalian target of rampamycin inhibitor); GSK-690693 (AKT inhibitor); and KW-2478 (heat shock protein 90 inhibitor) were substrates , and direct ATPase stimulation was assessed. ABCG2 was also found to confer high levels of resistance to AT9283, GSK-690693 and gedatolisib, while ispinesib, AT7519 and KW-2478 were weaker substrates.
The HeLa derivative cell line, KB-3-1, and its colchicine-selected, P-gp-overexpressing subline, KB-8-5-11 were maintained in DMEM with 10% FCS and Pen/Strep with glutamine at 37 degree C in 5% CO2. For KB-8-5-11 cells, colchicine was added to the medium at a concentration of 100 ng/mL. HEK-293 cells transfected with empty vector (pcDNA) or vector containing human ABCB1 (MDR-19) or ABCG2 (R-5) have been described previously (Robey, Lin, Qiu, Chan & Bates, 2011) and were maintained in EMEM supplemented with 10% FCS, Pen/Strep and glutamine with 2 mg/ml G418 to select for the expression of the transporter. Cultures were confirmed to be free of mycoplasma infection using the MycoAlert Mycoplasma Detection Kit (Lonza, Walkersville, MD). For the screen, assay medium was identical to culture medium except for KB-8-5-11 where colchicine was excluded from the medium.
All cell lines were plated into 1536-well plates at 500 cells/well in 5 uL media. Compounds were then pinned in dose-response using a 1536-head pin tool (Kalypsis, San Diego, CA) and plates were incubated at 37 degree C in 5% CO2 for an additional 72 h. CellTiter-Glo reagent (Promega) was dispensed into the wells, incubated for 5 min and luminescence was read on a ViewLux instrument (Perkin-Elmer). Cytotoxic compounds were defined as those that yielded a curve class of -1.1, -1.2, -2.1, -2.2, -2.3, or -2.4, a maximum response of >50% and an AC50 of < 10 uM. Cherry-picked hits from screening analysis were tested with both the KB pair of cell lines, and the pcDNA (empty vector control) and MDR-19 (P-gp overexpressing) pair were tested, in the absence and presence of tariquidar.
As for `O=C(O)c1ccc2c3c1cccc3c(=O)n1c3ccccc3nc21`, the Potency entry was “inactive”. The entry for `c1nc(NCC2CCOC2)c2cc(-c3ccc4c(c3)OCO4)ccc2n1` (stereo not given) is “inactive”; for `O=C(Nc1ccc(S(=O)(=O)Nc2nccs2)cc1)c1cc(-c2ccccc2)nc2ccccc12` it is “inactive”; for `COc1cc(OC)c2ccc(=O)oc2c1` it is “inactive”. The entry for `Cc1c[nH]c(/C=C2\C(=O)Nc3ccccc32)c1CCC(=O)O` is “inactive”.

As for `O=C(O)c1c[nH]c2c(ccc3ccccc32)c1=O`, the Potency result was “inactive”. The entry for `CN(C)CC1CCn2cc(c3ccccc32)C2=C(C(=O)NC2=O)c2cn(c3ccccc23)CCO1` (stereo not given) is “inactive”; for `Cc1ccc(NS(=O)(=O)c2cc3c(cc2NC(C)CO)NC(=O)CC3)cc1C` (stereo not given) it is “inactive”.

Regarding `CCOC(=O)c1c2c3c(cccc3[nH]c1=O)C(=O)c1ccccc1-2`, the Potency entry is “inactive”. `Nc1ncnc2c1nc(Cl)n2C1O[C@H](CO)[C@@H](O)[C@H]1O` (stereo not given in full): the Potency is 2.91 µM (active).

`CCCC(NC(=O)/C(C#N)=C/c1cccc(Br)n1)c1ccccc1` (stereo not given): the Potency was 16.4 µM (active).

`Cc1[nH]c(/C=C2\C(=O)Nc3ccc(F)cc32)c(C)c1C(=O)NC[C@H](O)CN1CCOCC1`: the Potency is 14.6 µM (active).

For `Cc1ccc(OCCSc2ncccn2)c(Br)c1`, the Potency entry is “inactive”. The entry for `CNS(=O)(=O)c1ccc2c(c1)/C(=C/c1[nH]c3c(c1CCCN1CCN(C)CC1)CCCC3)C(=O)N2` is “inactive”; for `COC(=O)c1ccc(=O)c2nc3/c(=C/O)c(O)cc(=O)c3[nH]c12` it is “inactive”.

`CCOC(=O)N1CCN(C(=O)Cn2sc3nc(C)cc(C)c3c2=O)CC1`: the Potency result is “inactive”. Regarding `Cc1ccc([N+](=O)[O-])cc1S(=O)(=O)N(C)/N=C\c1cnc2ccc(Br)cn12`, the Potency is 0.164 µM (active). The entry for `O=S(=O)(NCCNC/C=C/c1ccc(Br)cc1)c1cccc2cnccc12` is “inactive”. The figure for `Cc1cc(Nc2cc(C)c(C#N)c(NC(C)CCCC(C)(C)O)n2)n[nH]1` (stereo not given) is 1.46 µM (active); for `O=C1CCCC2=C1C(c1ccncc1Br)N=C(Nc1nc3ccccc3o1)N2` (stereo not given) it is “inactive”. The figure for `C=CC(=O)Nc1cccc(Nc2nc(Nc3ccccc3)ncc2C)c1` is 18.4 µM (active); for `CC1CN(CC(=O)Nc2ccc3c(c2)Cc2cccc(-c4cc(=O)cc(N5CCOCC5)o4)c2S3)CC(C)O1` (stereo not given) it is “inactive”. For the molecule `S=c1ssc2c1CCC2`, the Potency entry is “inactive”.

Regarding `COC[C@H](C)Oc1cc(O[C@@H](C)Cc2ccccc2)cc(C(=O)Nc2ccc(C(=O)O)cn2)c1`, the Potency result was “inactive”. The entry for `Cc1cc(-c2ccc(/C=C3\SC(=Nc4ccc(Cl)c(C(=O)O)c4)NC3=O)o2)c([N+](=O)[O-])cc1C` is “inactive”. On to `COC(=O)C#Cc1ccc([N+](=O)[O-])cc1`, for which the Potency was 13 µM (active). The figure for `CC(C)n1nc(-c2ccc(NC(=O)Nc3cccc(C(F)(F)F)c3)cc2)c2c(N)ncnc21` is 1.03 µM (active). The figure for `COc1cc(OC)c(/C=C2\C(=O)Nc3ccccc32)c(OC)c1` is 0.92 µM (active); for `N#Cc1c2nc3ccccc3nc2n2ccc(NC(=O)c3cccs3)cc12` it is 23.1 µM (active). The entry for `Cc1nc(CNc2ncnc3ccc(-c4ccc5c(c4)OCO5)cc23)cs1` is “inactive”; for `NC(=O)c1ncn(C2O[C@H](CO)[C@@H](O)[C@H]2O)c1N` (stereo not given in full) it is “inactive”. Turning to `COc1cc2c(cc1OC)/C(=C/c1ccc(O)cc1)C(=O)N2`, the Potency entry is “inactive”. Consider `O=C1CCCC2=C1C1(CCCC1)N=C(Nc1nc3ccccc3o1)N2`, for which the Potency result is “inactive”. Take `O=C1/C(=C/c2ccc(O)c(O)c2)Oc2ccccc21`: the Potency entry was “inactive”.

In the case of `Nc1ccc(-c2cnc(N)c(-c3ccc(Cl)cc3)c2)cn1`, the Potency result was “inactive”. The figure for `COc1cc2ncnc(Sc3nnc(C)s3)c2cc1OC` is 18.4 µM (active); for `Cc1cc2ncc(-c3ccccc3)nc2cc1C` it is “inactive”. The entry for `C=C(C)[C@@H]1CCC2=CC(=O)C[C@@H](C)[C@]2(C)C1` is “inactive”; for `CN1C/C=C/CCOc2cccc(c2)-c2ccnc(n2)Nc2cccc(c2)C1` it is 0.092 µM (active). As for `c1ccc(-c2[nH]ncc2-c2ccnc3ccccc23)nc1`, the Potency result was “inactive”.
